About 83,000 compounds went through this panel and 20% of them were active in at least one assay; those are over-represented in the sample as a whole.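 Percent growth is the endpoint: 0 to 100 indicates growth inhibition (40 means 60% inhibition), 0 means no net growth, and negative values indicate cell death.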 Calls of active or inactive are those of the source. How the source made its calls: active means growth percent below 10; inactive means the rest.
Assays:
Test in all cases: NCI-60 one-dose screen, 48 h (100 = growth as untreated, 0 = no growth, -100 = all killed)
Details in all cases: 10 µM unless noted
[1] = tested on: DU-145 prostate
[2] = tested on: K-562 leukemia
[3] = tested on: MALME-3M melanoma
[4] = tested on: RXF 393 renal
[5] = tested on: SF-268 CNS
[6] = tested on: SF-295 CNS
[7] = tested on: SF-539 CNS
[8] = tested on: UACC-257 melanoma
[9] = tested on: HCT-15 colon
[10] = tested on: HT29 colon
[11] = tested on: SNB-75 CNS
[12] = tested on: SNB-19 CNS
[13] = tested on: U251 CNS
[14] = tested on: PC-3 prostate
[15] = tested on: SK-MEL-5 melanoma
[16] = tested on: UACC-62 melanoma
[17] = tested on: LOX IMVI melanoma
[18] = tested on: SK-MEL-28 melanoma
[19] = tested on: MDA-MB-231 breast
[20] = tested on: M14 melanoma

Measured: growth

COc1cc(NC(=O)c2cccc(-c3cc(=O)c4c(O)c(OC)c(OC)cc4o3)c2)cc(OC)c1OC
inactive: [1] 57.3% | [2] 54.5% | [3] 51% | [4] 75% | [5] 61.9% | [6] 61.5% | [7] 51.7% | [8] 66.1% | [9] 59.9% | [10] 62.8% | [11] 32.3% | [12] 50% | [13] 44.8% | [14] 49.8% | [15] 39.2% | [16] 49.4% | [17] 33% | [18] 77.4%

COc1cc(C2CC(=O)Nc3n[nH]c(-c4ccccc4)c32)cc(OC)c1OC (centres undefined)
inactive: [1] 102% | [2] 24.6% | [3] 68.5% | [19] 63.9% | [5] 90.7% | [6] 75.5% | [7] 81.2% | [20] 53.3% | [9] 68.4% | [10] 47.1% | [11] 47.7% | [12] 75.4% | [13] 62.9% | [14] 59.3% | [15] 68% | [16] 38% | [17] 70.3% | [18] 66.5%

COc1ccc(OC)c(/C=C2\COc3ccc(O)c(O)c3C2=O)c1
active: [1] 3.87% | [2] 5.87% | [3] -5.32% | [19] 9.33% | [7] -23.1% | [9] 1.18% | [17] -63.1%
inactive: [5] 15.9% | [6] 78.4% | [8] 49.4% | [10] 33.7% | [12] 33.9% | [13] 19% | [14] 26.6% | [16] 28.9% | [18] 48.7%

c1ccc2[nH]c(SSc3nc4ncncc4[nH]3)nc2c1
inactive: [1] 29.5% | [2] 17.1% | [19] 36.1% | [4] 64.7% | [5] 30.1% | [8] 42% | [9] 26.9% | [10] 29.5% | [11] 45.5% | [12] 84.4% | [13] 54% | [14] 42.9% | [15] 28.1% | [16] 12.7% | [18] 86%
active: [6] -39% | [7] 8.16% | [20] 8.49% | [17] 4.64%

COc1ccc(/C=C2\COc3ccc(O)cc3C2=O)cc1OC
inactive: [1] 65.7% | [3] 92.6% | [19] 87.5% | [5] 93.1% | [6] 103% | [7] 83.2% | [8] 80.2% | [9] 71.3% | [10] 19.9% | [11] 91.3% | [12] 59.5% | [13] 40.8% | [14] 64.3% | [16] 77.1% | [18] 97.3%
active: [2] 8.84%

C(=C\c1nc2ccccc2[nH]1)/c1nc2ccccc2[nH]1
inactive: [1] 107% | [2] 90% | [19] 90.4% | [4] 122% | [5] 110% | [6] 100% | [7] 104% | [8] 86.6% | [20] 100% | [9] 100% | [10] 103% | [11] 86.2% | [12] 109% | [13] 106% | [14] 90% | [15] 92.8% | [16] 91.1% | [17] 98.1% | [18] 104%

Nc1c(C(=O)Nc2ccccc2)sc2nc3c(cc12)CCCCCC3
active: [2] 7.92% | [4] -38.7% | [6] -0.47% | [7] -41.8% | [10] -9.08% | [11] 4.5% | [13] 9.62% | [15] 9.45%
inactive: [1] 18.6% | [3] 31.3% | [5] 36.6% | [8] 44.9% | [9] 16.3% | [14] 31.8% | [17] 35.1% | [18] 27.8%

COC1=CC(c2ccc[nH]2)=N/C1=C\c1[nH]c(C)c(C(=O)OCCn2cc(CCC[C@@H]3Cc4cc(O)ccc4C4CC[C@]5(C)[C@@H](O)CC[C@H]5C43)nn2)c1C (some centres undefined)
active: [17] -17%
inactive: [1] 50.1% | [2] 51.9% | [3] 131% | [4] 60.1% | [5] 69.9% | [6] 96.1% | [7] 64.2% | [8] 96.4% | [9] 25% | [10] 18.9% | [11] 44.7% | [13] 47.1% | [14] 50.4% | [15] 88.2% | [18] 94.5%

O=C1/C(=C/c2ccccc2[N+](=O)[O-])COc2ccc(O)c(O)c21
active: [1] 2.13% | [2] 4.47% | [3] -31.6% | [19] -16.7% | [5] 0.467% | [7] -69.4% | [8] -8.55% | [9] -11.8% | [10] 5.22% | [13] 2.61% | [14] -0.516% | [17] -73.2% | [18] -13.6%
inactive: [6] 58.3% | [11] 22.8% | [12] 26.5%

Reference: PubChem BioAssay (NCI)
